Source: PubChem BioAssay (National Center for Advancing Translational Sciences (NCATS))
KinaseGlo FLuc = Counterscreen for Luciferase (Kinase-Glo TM) Inhibition; hit rate 0.28% among 200,000; Potency, µM (top dose mostly 38.3 µM), for inactives: top-dose activity change, negative = inhibition, usual class: inhibitors; Luciferin 4-monooxygenase (Photuris pensylvanica), Q27757; Kinase-Glo luciferase, ATP luminescence, 8 min; also: % is scaled to controls: 0 for no effect and ±100 for the full control effect; nearly all actives have a fitted effect of over 60% in size
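Inhibition of Kinase-Glo luciferase light generation was assessed at 10 uM ATP in pH 7.2 imidazole buffer, with luminescence measured after eight minutes at ambient temperature.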
Rab9 promoter act = qHTS Assay for Rab9 Promoter Activators; Potency, µM (top dose mostly 9.22 µM), inactives show at the top dose activation, negative = inhibition, most hits filed as activators; Huh7 Rab9 promoter-luciferase reporter, luminescence, 24 h; hit rate 2.8% among 320,000; AID 485297, 2010; also: % of control where 0% means no effect; nearly all actives have a fitted effect of over 60% in size
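Promoter activation is measured as luciferase luminescence in Huh7 cells stably transfected with a Rab9 promoter–luciferase construct, following 24 h compound exposure at 37 °C and 10 min reagent incubation at ambient temperature.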
NPC1 promoter act = qHTS Assay for NPC1 Promoter Activators; Huh7 NPC1 promoter luciferase reporter, 24 h; Potency, µM (series often up to 9.22 µM), without a hit: top-dose activation, actives largely listed as activators; hit rate 2.4% among 320,000; AID 485313, 2010; also: % of control where 0% means no effect; nearly all actives have a fitted effect of over 60% in size
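Quantitative HTS used a cell-based reporter: Huh7 cells stably bearing the NPC1 promoter upstream of luciferase were treated with compounds for 24 h, and promoter activation was read as luminescence.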
FLuc modulator = qHTS profiling assay for firefly luciferase inhibitor/activator using purifed enzyme and Km concentrations of substrates (counterscreen for miR-21 project). hit rate 6.9% among 360,000. Potency, µM (titrated, usually from 57.5 µM), for inactives: at the top dose activity change, negative = inhibition, actives largely listed as inhibitors. purified FLuc, Km substrates, luminescence inhibition. AID 588342, 2011. Luciferin 4-monooxygenase (Photinus pyralis), P08659;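 also: plate controls were vehicle for no effect and reference inhibitor for full effect; nearly all actives have a fitted effect of over 55% in size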
Target sequence (P08659 whole entry, looked up): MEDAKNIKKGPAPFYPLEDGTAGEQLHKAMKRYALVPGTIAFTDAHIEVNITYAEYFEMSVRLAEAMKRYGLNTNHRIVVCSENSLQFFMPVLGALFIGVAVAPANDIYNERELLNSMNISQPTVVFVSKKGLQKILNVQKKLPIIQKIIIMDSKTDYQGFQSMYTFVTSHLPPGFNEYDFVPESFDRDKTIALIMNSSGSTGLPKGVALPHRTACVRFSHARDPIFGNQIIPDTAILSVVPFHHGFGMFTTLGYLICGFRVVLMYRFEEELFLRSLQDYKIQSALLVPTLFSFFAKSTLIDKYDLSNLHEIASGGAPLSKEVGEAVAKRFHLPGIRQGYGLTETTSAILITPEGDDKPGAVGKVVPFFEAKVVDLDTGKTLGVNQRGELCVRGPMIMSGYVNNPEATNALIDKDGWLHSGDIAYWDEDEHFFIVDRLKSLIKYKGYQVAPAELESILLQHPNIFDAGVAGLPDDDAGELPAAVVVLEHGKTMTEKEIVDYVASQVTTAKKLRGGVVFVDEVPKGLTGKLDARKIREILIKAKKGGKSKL
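Biochemical qHTS of compounds, final roughly 60 µM downward over six points, against 10 nM purified firefly luciferase using Km concentrations of substrates (10 uM D-luciferin, 10 uM ATP) in Tris acetate pH 7.5 buffer; luminescence output.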
SMN2 splice enh = qHTS Assay for Enhancers of SMN2 Splice Variant Expression; hit rate 2.8% among 210,000; Potency, µM (titrated, usually from 46.1 µM), for the others: at the top dose activity change, positive = activation, actives largely listed as activators; AID 1458, 2008; HEK293 SMN2-luciferase splicing reporter, luminescence, 30-36 h; also: % of control where 0% means no effect; nearly all actives have a fitted effect of over 55% in size
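HEK293 cells carry an SMN2 […]–luciferase reporter in which exon 7 inclusion puts luciferase in frame. Cells were plated 10-12 h before compound addition, then incubated 30-36 h at 37C. ONE-Glo luminescence was read; sodium butyrate at 4.5 mM final served as control.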
* hit, by the source's call; [ ] = another dose, or the depositor's remark. An excerpt weighted towards active compounds, which were near 7.3% of everything screened. Calls follow the shape of the dose curve; as a rule, active = well fitted curve in the direction sought with a large enough effect; inconclusive = small, poorly fitted or top-dose-only effect, or another doubt; inactive = no such curve, though single readings can be large; an effect the other way counts as inactive or inconclusive. Potency is read from the fitted curve at half-maximal effect.

Screening CCCOc1ccc(CSc2n[nH]c(C)n2)cc1 returned Rab9 promoter act 2.8µM*, NPC1 promoter act 2.8µM* and FLuc modulator 19µM*.
Screening Cc1cc(-c2ccccc2)nc(N2CCC(C(=O)NCc3ccccc3Cl)CC2)n1 returned KinaseGlo FLuc 3%, Rab9 promoter act 14%, NPC1 promoter act 22%, FLuc modulator -15% and SMN2 splice enh 28µM*.
COc1ccc(OC)c(Nc2ncnc3c2nc2n3CCCC2)c1 was read as FLuc modulator 3%.
For Nc1ccc(C(=O)N/N=C/c2c[nH]c3ccccc23)cc1 the results were Rab9 promoter act 3%, NPC1 promoter act 6% and FLuc modulator 13µM*.
Screening Cc1ccc2nc(/C(C#N)=C\c3cc(O)ccc3[N+](=O)[O-])[nH]c2c1 returned KinaseGlo FLuc 0%, Rab9 promoter act 0%, NPC1 promoter act -1%, FLuc modulator 19µM* and SMN2 splice enh 3%.
`CCOc1ccc(NC(=O)CC2C(=O)N(c3ccccc3)C(=O)N2CCc2sccc2C)cc1` (configuration not stated) gave FLuc modulator -5% and SMN2 splice enh inconclusive.
Screening O=Cc1c[nH]c2ccc(OCc3ccccc3)cc12 returned Rab9 promoter act 0%, NPC1 promoter act 0% and FLuc modulator inconclusive.
`Cc1ccc(NC(=O)Cc2ccsc2)cc1Cl` gave Rab9 promoter act 12%, NPC1 promoter act -1% and FLuc modulator inconclusive.
For C=CCc1ccc(OCCCOc2ccc(C(=O)O)cc2)c(OC)c1 the results were KinaseGlo FLuc 0%, Rab9 promoter act 5%, NPC1 promoter act 15%, FLuc modulator 11µM* and SMN2 splice enh 15%.
For CCC(=O)Nc1ccc(NC(=S)NC(=O)c2cc3ccccc3o2)cc1 the results were KinaseGlo FLuc 3%, Rab9 promoter act 2%, NPC1 promoter act 2%, FLuc modulator 3% and SMN2 splice enh -13%.
`O=C(NCc1ccc(F)cc1)c1ccc2c(Cl)c3c(nc2c1)CCCC3` gave FLuc modulator -2% and SMN2 splice enh -15%.
Screening Fc1cccc2sc(Nc3nc4c(F)cccc4s3)nc12 returned KinaseGlo FLuc -2%, Rab9 promoter act inconclusive, NPC1 promoter act inconclusive, FLuc modulator 4.3µM* and SMN2 splice enh 16µM*.
`NC(=O)Cc1nc(-c2ccc(Br)cc2)cs1` gave KinaseGlo FLuc 1%, Rab9 promoter act 1%, NPC1 promoter act 0%, FLuc modulator inconclusive and SMN2 splice enh -13%.
`Cc1ccc2c(c1)COc1c3ccc(C(=O)NCCO)cc3nn1-2` gave Rab9 promoter act 1µM*, NPC1 promoter act 1.1µM* and FLuc modulator 4.8µM*.
`O=C(Nc1n[nH]c(C2CCCCC2)n1)C1CCCCC1` gave KinaseGlo FLuc 1%, Rab9 promoter act 15%, NPC1 promoter act 11%, FLuc modulator -12% and SMN2 splice enh 0.11µM*.
`Cc1cc2ccc(=O)oc2cc1OC[C@@H](O)C(C)(C)O` gave KinaseGlo FLuc 4%.
For O=C(O)c1ccc(NC(=O)c2ccccc2NC(=O)c2cccc(Br)c2)cc1 the results were Rab9 promoter act -2%, NPC1 promoter act -2% and FLuc modulator 11µM*.
For N/C(=N\OC(=O)COc1ccc(Cl)cc1Cl)c1ccncc1 the results were KinaseGlo FLuc -3%, Rab9 promoter act 0.63µM*, NPC1 promoter act 2.8µM* and FLuc modulator 3µM*.
Oc1ccccc1-c1nc(/C=C/c2ccccc2)nn1-c1ccccc1 was read as KinaseGlo FLuc 0%, Rab9 promoter act 9%, NPC1 promoter act 5%, FLuc modulator inconclusive and SMN2 splice enh -24%.
`Cc1cc(C)c2c(N)c(C(=O)NNC(=O)c3ccccc3)sc2n1` gave KinaseGlo FLuc -1%, Rab9 promoter act 3.5µM*, NPC1 promoter act 3.2µM*, FLuc modulator inconclusive and SMN2 splice enh 11µM*.
For COCC(C)N=C1NN=C(c2ccc(NC(C)=O)cc2)CS1 (configuration not stated) the results were KinaseGlo FLuc -1%, Rab9 promoter act inconclusive, NPC1 promoter act 26%, FLuc modulator inconclusive and SMN2 splice enh inconclusive.
Screening CCOC(=O)N1N=C(c2ccc(OC)cc2)CC1(O)C(F)(F)F (configuration not stated) returned KinaseGlo FLuc -9%, Rab9 promoter act 0.89µM*, NPC1 promoter act 1.1µM* and FLuc modulator 3.4µM*.
Screening Cc1ccc(NC(=S)c2ccc3ccccc3n2)c(C)c1 returned Rab9 promoter act 1.6µM*, NPC1 promoter act 1.1µM* and FLuc modulator 11µM*.
Screening O=Nc1ccc(NOC(=O)c2ccc(Br)cc2)cc1 returned KinaseGlo FLuc -1%, Rab9 promoter act -5%, NPC1 promoter act 3%, FLuc modulator 0.076µM* and SMN2 splice enh 3%.
O=C(CCN1C(=O)C2C3CCC(C3)C2C1=O)OCC(=O)c1ccccc1 (configuration not stated) was read as Rab9 promoter act -2%, NPC1 promoter act -1% and FLuc modulator 13µM*.
`O=C(N/N=C/c1ccccc1C(=O)O)c1ccccc1Br` gave KinaseGlo FLuc 2%, Rab9 promoter act 17%, NPC1 promoter act 0%, FLuc modulator inconclusive and SMN2 splice enh 10%.
Oc1ccc(-c2nccc(-c3ccc(Cl)cc3)n2)cc1 was read as KinaseGlo FLuc -3%, Rab9 promoter act 13%, NPC1 promoter act 2%, FLuc modulator 17µM* and SMN2 splice enh 12%.
Screening COC(=O)c1ccccc1NC(=O)NC1CCCC1 returned Rab9 promoter act 1%, NPC1 promoter act 3% and FLuc modulator -5%.
`Cc1ccc(N2CC(NC(=O)C(=O)c3c[nH]c4ccccc34)CC2=O)cc1` (configuration not stated) gave FLuc modulator -4%.
Screening COc1cc(C=O)ccc1OCCOc1ccccc1[N+](=O)[O-] returned KinaseGlo FLuc 0%, Rab9 promoter act -4%, NPC1 promoter act -1%, FLuc modulator 21µM* and SMN2 splice enh 17%.
`COc1ccc(-c2cc3ccccc3c(=O)o2)cc1` gave KinaseGlo FLuc -25% and SMN2 splice enh 13µM*.
